Source: PubChem BioAssay (Tox21)
Records with an inconclusive call do not appear. Where a call stands in place of a potency, no number is given. Unmarked numbers belong to inactive results. Active and inactive are the calls of the source. Unless noted, the call rests on the fitted dose curve; in most records, active means well fitted curve in the direction sought with a large enough effect in the repeat runs; inconclusive means weak or mixed curves; inactive means no such curve, though single readings can be large; an effect the other way counts as inactive or inconclusive.

What was measured:
[1] = qHTS assay to identify small molecule antagonists of the thyroid receptor (TR) signaling pathway - cell viability counter screen (AID 743064); further: nearly all actives have a fitted effect of over 50% in size
Summary of the method: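 Counter screen for cytotoxicity: compound plus T3 (1 nM final) on GH3.TRE-Luc cells, 23.5 h at 37 °C, then fluorescence viability readout with CellTiter-Fluor.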

[2] = biological target: Estrogen receptor (Homo sapiens) (UniProt P03372); test: qHTS assay to identify small molecule antagonists of the estrogen receptor alpha (ER-alpha) signaling pathway (AID 743069; active means well fitted curve in the direction sought with a large enough effect in the signal ratio in the repeat runs, not every such curve was filed as active; the % refers to the signal ratio)
Summary of the method: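 HEK293 ER-alpha-UAS-bla GripTite cells, held overnight in 2% charcoal-stripped FBS, 5,000 cells/well, preincubated 4 h, then compound plus 17beta-estradiol for 18 h at 37C. Beta-lactamase read by LiveBLAzer B/G FRET substrate, 2 h at room temperature.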

[3] = qHTS assay to identify small molecule antagonists of the estrogen receptor alpha (ER-alpha) signaling pathway - cell viability counter screen (AID 743074; calls by dose curve;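 further: HEK293 cells carrying ER-alpha-UAS-bla reporter stimulated with 17beta-estradiol; nearly all actives have a fitted effect of over 45% in size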)
[4] = biological target: Estrogen receptor (Homo sapiens) (UniProt P03372); test: qHTS assay to identify small molecule agonists of the estrogen receptor alpha (ER-alpha) signaling pathway (AID 743075; calls by dose curve)
[5] = biological target: Estrogen receptor (Homo sapiens) (UniProt P03372); test: qHTS assay to identify small molecule agonists of the estrogen receptor alpha (ER-alpha) signaling pathway using the BG1 cell line (AID 743079); further: nearly all actives have a fitted effect of over 20% in size; further: potency means the concentration at half of the fitted maximal effect
[6] = qHTS assay to identify small molecule antagonists of the estrogen receptor alpha (ER-alpha) signaling pathway using the BG1 cell line (AID 743080; calls by dose curve;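 further: BG1 cells stimulated with 17beta-estradiol alongside compound; series mostly up to about 70 µM; nearly all actives have a fitted effect of over 25% in size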)
Summary of the method: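 Luminescence from a 4×ERE-luciferase reporter in BG1-Luc-4E2 cells served as read-out. Cells, pre-cultured 5 days in stripped-serum phenol-red-free medium, were exposed to compound with 17beta-estradiol co-stimulation for 21.5 h at 37 C.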

[7] = qHTS assay to identify small molecule antagonists of the estrogen receptor alpha (ER-alpha) signaling pathway using the BG1 cell line - cell viability counter screen (AID 743081);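 further: compound given together with 17beta-estradiol as the ER stimulus; series mostly up to about 70 µM; nearly all actives have a fitted effect of over 45% in size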
[8] = biological target: Aromatase (Homo sapiens) (UniProt P11511); test: qHTS assay to identify aromatase inhibitors (AID 743083); further: series mostly up to about 70 µM; nearly all actives have a fitted effect of over 55% in size
[9] = qHTS assay to identify aromatase inhibitors - cell viability counter screen (AID 743084);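 further: cells stimulated with testosterone during compound exposure; nearly all actives have a fitted effect of over 55% in size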; further: potency means the concentration at half of the fitted maximal effect
[10] = biological target: Aryl hydrocarbon receptor (Homo sapiens) (UniProt P35869); test: qHTS assay to identify small molecule that activate the aryl hydrocarbon receptor (AhR) signaling pathway (AID 743085);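 further: HG2L7.5c1 human HepG2 liver cells with stably integrated DRE-driven firefly reporter; series mostly up to about 70 µM; nearly all actives have a fitted effect of over 15% in size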
Summary of the method: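 Measured in HG2L7.5c1 cells: CellTiter-Fluor signal (30 min incubation, 37C) for viability, then luciferase luminescence (30 min, room temperature). Compound contact time was 24 h at 37C, following a 5 h pre-incubation.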

[11] = qHTS assay to identify small molecule that activate the aryl hydrocarbon receptor (AhR) signaling pathway - cell viability counter screen (AID 743086); further: nearly all actives have a fitted effect of over 45% in size; further: potency means the concentration at half of the fitted maximal effect
Summary of the method: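 HepG2-AhR-luc (HG2L7.5c1) cells, 4000/well, treated 24 h at 37 C with compound; viability measured as CellTiter-Fluor fluorescence after 30 min in the same wells as the luciferase read.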

[12] = biological target: Peroxisome proliferator-activated receptor gamma (Homo sapiens) (UniProt P37231); test: qHTS assay to identify small molecule agonists of the peroxisome proliferator-activated receptor gamma (PPARg) signaling pathway (AID 743094; active means well fitted activation curve with a large enough effect in the signal ratio in the repeat runs, not every such curve was filed as active; the % refers to the signal ratio)
Summary of the method: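 Following 5 h plating at 37C, PPARg-bla HEK293H cells receive compound or DMSO for 17 h; fluorescence intensity is recorded after LiveBLAzer B/G loading for 1 h at room temperature.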

[13] = biological target: Peroxisome proliferator-activated receptor gamma (Homo sapiens) (UniProt P37231); test: qHTS assay to identify small molecule antagonists of the peroxisome proliferator-activated receptor gamma (PPARg) signaling pathway (AID 743191; calls by dose curve; further: series mostly up to about 63 µM; nearly all actives have a fitted effect of over 30% in size)
Summary of the method: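 GeneBLAzer PPARg UAS-bla HEK293H cells, 5 h post-plating, exposed to compounds 17 h at 37C. LiveBLAzer B/G FRET substrate added for 1 h at room temperature; beta-lactamase reporter read by fluorescence intensity.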

[14] = qHTS assay to identify small molecule antagonists of the peroxisome proliferator-activated receptor gamma (PPARg) signaling pathway - cell viability counter screen (AID 743194); further: nearly all actives have a fitted effect of over 55% in size
Summary of the method: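 Cytotoxicity counter screen in PPARg-bla HEK293H cells, same wells as reporter assay. Compounds plus 50 nM rosiglitazone (final) for 17 h at 37 C, then viability read by CellTiter-Glo luminescence.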

[15] = qHTS assay for small molecule agonists of the antioxidant response element (ARE) signaling pathway (AID 743202; active means well fitted activation curve with a large enough effect in the signal ratio in the repeat runs, not every such curve was filed as active; the % refers to the signal ratio)
Summary of the method: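 ARE-bla HepG2 cells (beta-lactamase reporter under the antioxidant response element), plated 5 hours, then exposed to compounds 16 hours at 37 C. LiveBLAzer B/G FRET substrate added for 2 hours at room temperature; fluorescence intensity read.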

[16] = qHTS assay for small molecule agonists of the antioxidant response element (ARE) signaling pathway - cell viability counter screen (AID 743203; calls by dose curve; further: nearly all actives have a fitted effect of over 55% in size)
Summary of the method: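 Compounds in DMSO were pinned onto ARE-bla HepG2 cells plated 5 hrs earlier at 2,000 cells/well. Sixteen hours later at 37C/5% CO2, CellTiter-Glo was added and luminescence measured after 30 min at room temperature.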

[17] = qHTS assay for small molecule activators of the heat shock response signaling pathway - cell viability counter screen (AID 743209); further: nearly all actives have a fitted effect of over 50% in size
Summary of the method: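 Counter screen for cytotoxicity in HeLa HSE-bla reporter cells. Treatment was 5 h at 37 C; viability was detected by luminescent ATP assay (CellTiter-Glo) in the same wells as the beta-lactamase read.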

[18] = qHTS assay for small molecule activators of the heat shock response signaling pathway (AID 743210; active means well fitted activation curve with a large enough effect in the signal ratio in the repeat runs, with a control signal flat, not every such curve was filed as active; the % refers to the signal ratio; further: series mostly up to about 63 µM)
Summary of the method: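 HSE-bla HeLa cells (beta-lactamase reporter under heat shock response elements), plated overnight, then exposed to compounds 5 h at 37 C; LiveBLAzer B/G FRET substrate added, 2.5 h at room temperature, fluorescence intensity read.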

[19] = qHTS assay to identify small molecule antagonists of the thyroid receptor (TR) signaling pathway (AID 743065)
Summary of the method: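 GH3.TRE-Luc rat pituitary cells (two TREs driving luciferase) were dosed with compound, then stimulated with 1 nM T3 (final) for 23.5 h at 37 C. ONE-Glo luminescence was the read-out, with CellTiter-Fluor fluorescence as the cytotoxicity counter-screen.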

[20] = tested on: thyroid hormone receptor (rat, GH3 cells); test: qHTS assay to identify small molecule agonists of the thyroid receptor (TR) signaling pathway (AID 743066; calls by dose curve)

Sequence of Aromatase (Homo sapiens) (P11511 whole entry, looked up): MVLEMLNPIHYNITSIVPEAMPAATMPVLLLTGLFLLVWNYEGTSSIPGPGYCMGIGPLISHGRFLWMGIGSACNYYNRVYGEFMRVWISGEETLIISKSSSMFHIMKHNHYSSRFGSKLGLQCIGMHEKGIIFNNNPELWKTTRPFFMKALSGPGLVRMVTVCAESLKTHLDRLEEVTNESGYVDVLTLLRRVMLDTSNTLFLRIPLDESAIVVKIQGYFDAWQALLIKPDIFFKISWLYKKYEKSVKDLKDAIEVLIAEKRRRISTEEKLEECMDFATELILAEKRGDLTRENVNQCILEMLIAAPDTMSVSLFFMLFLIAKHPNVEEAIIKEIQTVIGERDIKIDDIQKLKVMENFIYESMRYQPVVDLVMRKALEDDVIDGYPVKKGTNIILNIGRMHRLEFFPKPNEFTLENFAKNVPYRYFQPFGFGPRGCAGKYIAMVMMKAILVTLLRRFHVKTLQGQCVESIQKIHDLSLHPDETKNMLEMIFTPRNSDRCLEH
Sequence of Peroxisome proliferator-activated receptor gamma (Homo sapiens) (P37231 whole entry, looked up): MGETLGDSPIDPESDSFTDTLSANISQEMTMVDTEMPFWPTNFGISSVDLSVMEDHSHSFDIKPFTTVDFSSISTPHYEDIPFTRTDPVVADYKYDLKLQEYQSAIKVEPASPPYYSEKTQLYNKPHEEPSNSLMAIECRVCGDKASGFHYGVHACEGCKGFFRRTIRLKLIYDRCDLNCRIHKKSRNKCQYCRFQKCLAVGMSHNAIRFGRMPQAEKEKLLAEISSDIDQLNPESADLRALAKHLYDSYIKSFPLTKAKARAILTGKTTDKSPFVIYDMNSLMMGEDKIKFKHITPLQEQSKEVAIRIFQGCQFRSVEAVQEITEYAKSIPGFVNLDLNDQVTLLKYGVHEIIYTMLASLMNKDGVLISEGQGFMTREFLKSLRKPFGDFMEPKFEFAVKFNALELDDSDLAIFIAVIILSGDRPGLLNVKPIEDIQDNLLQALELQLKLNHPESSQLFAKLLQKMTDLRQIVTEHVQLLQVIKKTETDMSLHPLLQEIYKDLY
Sequence of Estrogen receptor (Homo sapiens) (P03372 whole entry, looked up): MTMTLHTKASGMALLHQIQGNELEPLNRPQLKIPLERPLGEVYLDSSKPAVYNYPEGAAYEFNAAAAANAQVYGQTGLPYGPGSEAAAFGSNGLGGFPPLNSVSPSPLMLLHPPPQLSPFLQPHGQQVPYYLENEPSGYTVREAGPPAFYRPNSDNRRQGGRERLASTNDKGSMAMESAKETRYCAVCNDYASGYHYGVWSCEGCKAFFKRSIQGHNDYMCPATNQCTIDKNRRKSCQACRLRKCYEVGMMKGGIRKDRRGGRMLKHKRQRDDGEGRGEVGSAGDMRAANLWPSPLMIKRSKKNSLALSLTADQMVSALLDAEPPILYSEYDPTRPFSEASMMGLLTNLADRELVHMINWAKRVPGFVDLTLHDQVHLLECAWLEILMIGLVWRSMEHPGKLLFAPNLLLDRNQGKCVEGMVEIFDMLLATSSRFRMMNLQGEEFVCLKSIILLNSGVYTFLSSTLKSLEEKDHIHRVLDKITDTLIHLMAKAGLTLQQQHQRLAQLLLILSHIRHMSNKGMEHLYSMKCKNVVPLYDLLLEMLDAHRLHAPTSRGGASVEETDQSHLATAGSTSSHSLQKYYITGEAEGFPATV
Sequence of Aryl hydrocarbon receptor (Homo sapiens) (P35869 whole entry, looked up): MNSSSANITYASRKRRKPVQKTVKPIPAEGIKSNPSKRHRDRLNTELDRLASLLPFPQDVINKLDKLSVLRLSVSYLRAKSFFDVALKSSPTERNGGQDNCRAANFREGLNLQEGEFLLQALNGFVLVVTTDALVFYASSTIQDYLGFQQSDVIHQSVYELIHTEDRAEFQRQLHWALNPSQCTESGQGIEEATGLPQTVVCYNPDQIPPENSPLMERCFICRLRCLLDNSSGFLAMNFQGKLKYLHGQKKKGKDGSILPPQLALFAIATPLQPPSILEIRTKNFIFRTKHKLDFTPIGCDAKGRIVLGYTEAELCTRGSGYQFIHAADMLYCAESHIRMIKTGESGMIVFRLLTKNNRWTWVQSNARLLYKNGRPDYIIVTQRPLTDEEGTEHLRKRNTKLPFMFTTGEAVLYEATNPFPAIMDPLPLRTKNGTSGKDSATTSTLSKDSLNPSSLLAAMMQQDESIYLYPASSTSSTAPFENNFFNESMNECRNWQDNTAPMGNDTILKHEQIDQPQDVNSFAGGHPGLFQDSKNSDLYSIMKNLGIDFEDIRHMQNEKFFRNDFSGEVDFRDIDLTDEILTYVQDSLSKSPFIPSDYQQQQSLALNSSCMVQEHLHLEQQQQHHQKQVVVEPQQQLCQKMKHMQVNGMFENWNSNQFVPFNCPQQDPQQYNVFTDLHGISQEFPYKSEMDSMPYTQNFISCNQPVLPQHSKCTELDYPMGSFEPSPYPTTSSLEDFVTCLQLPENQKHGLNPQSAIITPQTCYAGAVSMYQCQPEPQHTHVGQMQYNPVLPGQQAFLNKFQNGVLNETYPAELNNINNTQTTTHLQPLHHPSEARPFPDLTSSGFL

Compound	Potency [1]	outcome [2]	outcome [3]	outcome [4]	Potency [5]	Potency [6]	outcome [7]	Potency [8]	Potency [9]	Potency [10]	Potency [11]	outcome [12]	Potency [13]	outcome [14]	Potency [15]	outcome [16]	outcome [17]	outcome [18]	Potency [19]	outcome [20]
Cc1ccc(C=O)cc1C	inactive	inactive	inactive	inactive	inactive	inactive	inactive	inactive	inactive	inactive	inactive	inactive	inactive	inactive	inactive	inactive	inactive	inactive		
Cc1ccccc1N=O	inactive		inactive				inactive							inactive		inactive	inactive	inactive	inactive	inactive
Cc1cc(NC(=O)C2=C(O)c3ccccc3S(=O)(=O)N2C)no1	inactive						inactive	inactive	inactive	inactive	inactive	inactive		inactive	inactive	inactive		inactive	inactive	inactive
CC(C(=O)O)c1ccc2c(c1)CC(=O)c1ccccc1S2 (stereo not given)	inactive	inactive	inactive	inactive	inactive	inactive		inactive	inactive	inactive	inactive			inactive		inactive	inactive	inactive		inactive
Cc1ccc(S(=O)(=O)O)c(C)c1	inactive	inactive	inactive	inactive	inactive	inactive	inactive	inactive	inactive		inactive	inactive	inactive	inactive	inactive	inactive	inactive	inactive		
CC(=O)Nc1ccc(S(=O)(=O)Nc2ccc([N+](=O)[O-])cc2)cc1		inactive	inactive	inactive	inactive	inactive		inactive	inactive	inactive	inactive	inactive	inactive	inactive			inactive		inactive	inactive
CCCCCCCCC1CCC(=O)O1 (stereo not given)	inactive			inactive			inactive	inactive	inactive	inactive		inactive		inactive			inactive	inactive	inactive	inactive
Cc1cc(Cl)c(C)cc1Cl	inactive		inactive				inactive	inactive	inactive	inactive	inactive	inactive	inactive	inactive	inactive	inactive	inactive	inactive		
COC(=O)[C@@H]1[C@H]2C[C@H]3c4[nH]c5ccccc5c4CCN3C[C@@H]2CC[C@@H]1O	inactive	inactive	inactive	inactive	inactive	inactive	inactive	inactive	inactive		inactive	inactive		inactive	inactive	inactive	inactive			inactive
CCCOC(=O)C(C)O (stereo not given)		inactive	inactive	inactive	inactive	inactive	inactive			inactive	inactive	inactive	inactive	inactive			inactive		inactive	inactive
Nc1ccc([N+](=O)[O-])c(N)c1		inactive		inactive		inactive		inactive	33.5 µM (active)	inactive	33.5 µM (active)	inactive	inactive	inactive	inactive	inactive	inactive	inactive	inactive	inactive
COCCc1ccc(OCC2CO2)cc1 (stereo not given)														inactive		inactive	inactive	inactive		
NS(=O)(=O)c1cc2c(cc1Cl)CN(C1CCCCC1)C2=O													inactive	inactive				inactive		
CC(N)C(=O)OC(C)(C)Cc1ccc(Cl)cc1 (stereo not given)		inactive	inactive	inactive	inactive	inactive	inactive	inactive	inactive	inactive	inactive	inactive	inactive	inactive	inactive	inactive	inactive	inactive		inactive
COc1cc2c(cc1OC)C(=O)CC2													inactive	inactive	inactive	inactive	inactive			
CCCCCCCCCCCCCC			inactive				inactive	inactive	inactive	inactive	inactive	inactive		inactive		inactive		inactive		
Cc1cccc(OCC(O)CNC(C)(C)C)c1C (stereo not given)													inactive	inactive			inactive	inactive		
O=Cc1ccc(Cl)c(Cl)c1			inactive				inactive	inactive	inactive			inactive	inactive	inactive		inactive	inactive	inactive	inactive	inactive
Cc1[nH]cnc1-c1ccc(Cl)cc1													inactive	inactive		inactive		inactive		
COc1ccc(Br)c(C)c1			inactive				inactive	inactive	inactive	inactive	inactive	inactive		inactive	inactive	inactive	inactive	inactive	inactive	inactive
CC(C)CC(=O)O		inactive	inactive	inactive	inactive	inactive	inactive	inactive	inactive		inactive	inactive		inactive		inactive		inactive		
CCCCOC(=O)c1ccccc1		inactive	inactive	inactive	34.4 µM (active)	inactive	inactive	inactive	inactive			inactive	inactive	inactive	inactive	inactive	inactive			
